Hits are enriched below; roughly 7.4% of the tested compounds scored in any of these assays.
ELG1 genotoxic: genotoxicity induction in ELG1-luciferase HEK293T cells | HEK293T ELG1-luciferase reporter, luminescence, 16 h | Potency, µM (doses to about 46 µM), inactives show top-dose activity change, positive = activation, most hits filed as activators | AID 504466 | actives 1.3% (n = 330,000); note: % of control where 0% means no effect; nearly all actives have a fitted effect of over 60% in size
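Genotoxic stress is detected as increased luminescence from luciferase-tagged ELG1 in HEK293T cells, measured with ONE-Glo after a 16 hr treatment at 37 °C.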
Rab9 promoter act: Rab9 promoter activation | Huh7 Rab9 promoter-luciferase reporter, luminescence, 24 h | actives 2.8% (n = 320,000) | Potency, µM (top dose mostly 9.22 µM), for inactives: at the top dose activation, negative = inhibition, hits mostly activators; note: % of control where 0% means no effect; nearly all actives have a fitted effect of over 60% in size
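Huh7 cells stably carrying Rab9 promoter–luciferase reporter, plated 1500 cells/well, compound added after 2 h and incubated 24 h at 37 °C; luciferase luminescence then read after 10 min with detection reagent.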
NPC1 prom act: activators of NPC1 promoter; Huh7 NPC1 promoter luciferase reporter, 24 h; Potency, µM (doses to about 9.22 µM), for inactives: top-dose activation, most hits filed as activators; actives 2.4% (n = 320,000); note: % of control where 0% means no effect; nearly all actives have a fitted effect of over 60% in size
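Quantitative HTS used a cell-based reporter: Huh7 cells stably bearing the NPC1 promoter upstream of luciferase were treated with compounds for 24 h, and promoter activation was read as luminescence.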
SMN2 splice up: increases expression of the SMN2 splice variant; Potency, µM (highest dose often 46.1 µM), for the others: top-dose activity change, positive = activation, most hits filed as activators; HEK293 SMN2-luciferase splicing reporter, luminescence, 30-36 h; AID 1458; actives 2.8% (n = 210,000); note: % of control where 0% means no effect; nearly all actives have a fitted effect of over 55% in size
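HEK293 cells carry an SMN2 […]–luciferase reporter in which exon 7 inclusion puts luciferase in frame. Cells were plated 10-12 h before compound addition, then incubated 30-36 h at 37C. ONE-Glo luminescence was read; sodium butyrate at 4.5 mM final served as control.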
FLuc modulator: counter-screen for miR-21 project: firefly luciferase inhibitors or activators | P08659 | purified FLuc, Km substrates, luminescence inhibition | Potency, µM (titrated, usually from 57.5 µM), inactives show at the highest dose activity change, negative = inhibition, usual class: inhibitors | actives 6.9% (n = 360,000);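 note: plate controls were vehicle for no effect and reference inhibitor for full effect; nearly all actives have a fitted effect of over 55% in size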
Target sequence (P08659 whole entry, looked up): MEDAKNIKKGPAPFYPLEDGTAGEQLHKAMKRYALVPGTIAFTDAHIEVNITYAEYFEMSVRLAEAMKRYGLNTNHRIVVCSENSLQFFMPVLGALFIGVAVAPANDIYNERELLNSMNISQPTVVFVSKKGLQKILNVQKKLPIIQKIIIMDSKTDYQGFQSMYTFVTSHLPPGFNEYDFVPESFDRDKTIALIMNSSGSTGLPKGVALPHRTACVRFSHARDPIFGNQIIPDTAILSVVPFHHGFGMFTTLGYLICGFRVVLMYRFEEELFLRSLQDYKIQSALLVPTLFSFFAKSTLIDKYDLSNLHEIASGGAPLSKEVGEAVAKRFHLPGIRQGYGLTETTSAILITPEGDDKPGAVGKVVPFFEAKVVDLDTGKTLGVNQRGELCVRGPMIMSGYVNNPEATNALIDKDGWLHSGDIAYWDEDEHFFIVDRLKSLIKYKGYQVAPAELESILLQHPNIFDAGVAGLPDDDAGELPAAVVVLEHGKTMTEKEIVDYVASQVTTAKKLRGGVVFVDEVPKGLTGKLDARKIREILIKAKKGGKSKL
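Purified P. pyralis luciferase (10nM final) with 10uM D-luciferin and 10uM ATP (Km levels) in 50mM Tris acetate pH 7.5, 10mM Mg acetate, 0.01% Tween-20, 0.05% BSA; qHTS 6-point titration, ~60 µM downward; luminescence read.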
Starred values were filed as active, the others as inactive; ? = inconclusive; / = no result shown; [ ] = remark or other dose. Calls come from the whole dose curve; as a rule, active = well fitted curve in the direction sought with a large enough effect; inconclusive = small, poorly fitted or top-dose-only effect, or another doubt; inactive = no such curve, though single readings can be large; an effect the other way counts as inactive or inconclusive. Potency is the fitted concentration of half-maximal effect.

SMILES | ELG1 genotoxic | Rab9 promoter act | NPC1 prom act | SMN2 splice up | FLuc modulator
CCCc1cc(C(=O)NCCc2ccccc2)no1 | 10.3µM* | 2.24µM* | 2.24µM* | 12.6µM* | 21.3µM*
Cc1cc(C)n(CCNC(=O)c2cc(COc3ccc(F)cc3Cl)on2)n1 | -10.9% | -3.3% | 3.0% | / | ?
CCOC(=O)c1cc(OC(=O)c2ccc(Cl)cc2)n(-c2ccccc2)n1 | / | / | / | -7.0% | -15.6%
COCCN1C(=O)/C(=C/c2ccc(N3CCCC3)cc2C)SC1=S | 2.8% | 20.0% | -0.3% | / | 4.78µM*
O=C(c1ccc(Cl)cc1)N1CCCCC(Sc2nnc(-c3ccc4c(c3)OCO4)o2)C1=O (stereo not given) | ? | ? | ? | -86.8% | 1.9µM*
COc1cccc2c1cc1c(=O)n(CC(=O)NCc3ccc(C)o3)nc(C)n12 | / | / | / | -2.4% | 2.1%
COc1ccc(C(=O)c2sc(Nc3ccccc3)nc2C)cc1 | -0.4% | -4.4% | 1.1% | / | ?
O=C(O)c1ccc2cc(-c3ccc(O)c(C45CC6CC(CC(C6)C4)C5)c3)ccc2c1 | / | / | / | -79.9% | /
Cc1cc(C)nc(N/N=C/c2cc(Br)ccc2O)n1 | ? | -6.6% | -6.1% | / | 8.49µM*
COc1ccccc1NC(=S)N/N=C/c1ccc(O)cc1 | ? | ? | ? | 11.2µM* | ?
COC(=O)c1ccccc1NC(=O)COC(=O)c1ccccc1N=Nc1ccc(N(C)C)cc1 | 0.9% | 17.0% | 2.0% | ? | 12µM*
COc1ccccc1NC(=O)COc1ccccc1 | ? | -4.1% | 13.8% | -5.4% | ?
CC(C)(C)c1ccc(C(=O)NNC(=O)Cc2cccc3ccccc23)cc1 | -21.5% | 1.0% | 0.5% | 17.3% | 15.1µM*
c1cnc2c(SCc3ccc(-c4nnco4)cc3)cccc2c1 | 5.6% | ? | ? | -0.7% | 23.9µM*
Clc1ccc2nc(-c3ccc(Br)s3)cn2c1 | 0.411µM* | ? | 19.0% | 0.708µM* | 0.338µM*
COc1ccc(C(=O)N/N=C\c2coc3ccccc3c2=O)cc1 | -6.7% | -5.1% | -3.4% | / | 4.78µM*
CN(C(=O)CSc1cn(CC(=O)N2CCCC2)c2ccccc12)c1ccccc1 | / | / | / | / | 4.5%
O=C(Nc1ccccc1Cl)NC1CCCCCCC1 | ? | ? | ? | / | 13.5µM*
CSc1nnc(NC(=O)c2ccc(S(=O)(=O)N(C)C)cc2)s1 | ? | 0.562µM* | 1.58µM* | 12.6µM* | 10.7µM*
Cc1cccc(NC(=O)CSc2cn(CC(=O)N3CCCCCC3)c3ccccc23)c1 | / | / | / | / | -6.1%
O=C(CSc1ncccn1)c1ccccc1Br | 17.0% | 2.7% | 1.3% | 12.6µM* | ?
N/C(=N\OC(=O)c1cccc(Cl)c1)c1ccncc1 | ? | 23.1% | 16.6% | / | 19µM*
O=C(CCCn1c(=O)c2sccc2n(Cc2c(F)cccc2Cl)c1=O)NCc1ccccc1 | / | / | / | 21.1% | 0.8%
CCn1nc(NC(=O)c2ccncc2)c2cc3ccc(C)cc3nc21 | -2.2% | -2.0% | 3.8% | -13.3% | 15.1µM*
CCCC12CN3CC(CCC)(CN(C1)C3c1ccccc1)C2=O (stereo not given) | / | / | / | / | 0.4%
SMILES | ELG1 genotoxic | Rab9 promoter act | NPC1 prom act | SMN2 splice up | FLuc modulator
CCCn1c(-c2ccc(F)cc2)nc2c(NCCCN3CCCCC3C)nc(C)nc21 (stereo not given) | / | / | / | -9.3% | /
COc1cc(/C=C2/SC(=S)N(CC3CCCO3)C2=O)ccc1O (stereo not given) | 16.0% | -2.7% | -0.7% | 4.3% | 10.7µM*
COc1ccc(OCC(=O)N/N=C/C=C/c2ccccc2)cc1 | 7.4% | -4.2% | 0.7% | 9.2% | 4.78µM*
O=C(N/N=C/c1ccco1)c1ccc(OCc2ccccc2)cc1 | 2.1% | -5.0% | -3.9% | / | -3.2%
COc1ccc(-c2cc(OC(=O)c3ccc(F)cc3)c3c(C)oc(C)c3c(=O)c2)cc1OC | / | / | / | 3.3% | -6.8%
CC(=C\c1ccccc1)/C=C1/SC(=S)N(C(C(=O)O)C(C)C)C1=O (stereo not given) | 0.1% | 1.0% | 1.1% | -2.5% | 26.9µM*
COC(=O)c1ccc(NC(=O)CSc2ccccn2)cc1 | ? | 13.1% | 2.3% | -14.2% | ?
O=C(Nc1ccc(C(=O)OCc2cc(=O)n3c4c(sc3n2)CCCC4)cc1)c1ccccc1 | / | / | / | / | -10.2%
COc1c(O)cc2c(c1O)C(=O)CC(c1ccccc1)O2 (stereo not given) | ? | ? | ? | / | 9.53µM*
COc1ccc2c(c1)OCC(Cc1ccc(OC)c(O)c1)C2=O (stereo not given) | / | / | / | -14.6% | /
OCCN(/C=N/c1nc(-c2ccc(Br)cc2)cs1)CCO | 20.6µM* | ? | ? | 13.6% | 19µM*
Fc1ccc(C[n+]2csc3ccccc32)cc1 | 4.4% | 1.5% | -4.4% | 2.2% | 7.57µM*
Cc1ccc(C2=NN(S(C)(=O)=O)C(c3ccc4c(c3)OCO4)C2)cc1 (stereo not given) | 5.17µM* | 2.51µM* | 3.55µM* | 17.8µM* | 1.69µM*
COc1cc(OC)cc(C(=O)NCCc2csc(-c3ccc(C(F)(F)F)cc3)n2)c1 | / | / | / | / | -12.0%
CC1Oc2ccccc2C=C1/C=C1/SC(N2CCOCC2)=NC1=O (stereo not given) | 11.5% | ? | 20.0% | 21.3% | 21.3µM*
CCN(CC)c1ccc(-c2nc3cnccc3n2C)cc1 | ? | 3.98µM* | 3.98µM* | ? | 4.78µM*
CCOc1ccc(N2CC(NC(=O)c3cc4ccccc4o3)CC2=O)cc1 (stereo not given) | / | / | / | / | -1.9%
COc1ccc(-c2cc3ccc(O)c(CN4CCOCC4)c3oc2=O)cc1OC | / | / | / | / | -2.3%
O=C(Nc1nnc2n1CCS2)c1cc(C(F)(F)F)cc(C(F)(F)F)c1 | / | / | / | / | -2.9%
Brc1ccc(-c2nc(-c3cccnc3)no2)o1 | ? | 2.82µM* | 3.98µM* | ? | 16.9µM*
CC(C)(C)NC(=O)CN(C(=O)CCC(=O)Nc1nccs1)c1ccc2c(c1)OCCO2 | -0.5% | -1.4% | -0.1% | / | 0.1%
O=C(N/N=C/c1cc(Br)c(Br)o1)c1ccc2c(c1)OCCO2 | 4.6% | 2.51µM* | ? | / | 12µM*
CCOc1ccc(CCNC(=O)CCCc2nnc3n(CC(C)C)c(=O)c4sccc4n23)cc1 | / | / | / | / | 5.9%
O=C(N/N=C/c1ccccc1OCc1ccccc1Cl)c1cccnc1 | 4.7% | -4.5% | 0.2% | -20.8% | 23.9µM*
Cc1ccc(C)c(N2CCN(C(=O)CN3C(=O)COc4ccc(S(=O)(=O)N5CCC(C)CC5)cc43)CC2)c1 | / | / | / | 1.7% | -2.6%
COc1ccc(/C=C/C2=Nc3ccccc3NC(C)(C)C2)cc1OC | -4.7% | ? | 29.0% | / | 6.01µM*
CCCCC/C=C\C/C=C\C/C=C\CCCCCCC(=O)NCCc1ccc(O)c(O)c1 | / | / | / | 2.0% | /

Bioassay records deposited in PubChem by National Center for Advancing Translational Sciences (NCATS).
